Activity calls are given as the source filed them. How the source made its calls: active means hit-call score of the fitted dose curve at least 0.9, where 1 is the maximum; inactive means score below 0.9.
Legend:
[1] = read-out: Macrophage colony-stimulating factor (MCSF), CSF1 (gene 1435); test: BSK_hDFCGF_MCSF: BioMAP Diversity Plus: hDFCGF Assay for Macrophage colony-stimulating factor (MCSF) Biomarker Activity (AID 2283060); conditions: primary human foreskin fibroblasts; actives raise or lower the signal
Summary of the method: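 M-CSF levels read by ELISA at 24 h post-dosing in human skin fibroblasts. Parallel cultures stained with SRB assessed cytotoxicity at the same time point; response fitted in both directions against the DMSO baseline.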

[2] = BSK_hDFCGF_SRB: Viability Assessment in the BioMAP Diversity Plus: hDFCGF Assay (AID 2283061); conditions: primary human foreskin fibroblasts;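 further: cells exposed to compound for 24 h before the read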
Summary of the method: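 Viability was read as total protein: after 10% TCA fixation, wells were stained with 0.1% sulforhodamine B and read at 560 nm. Primary human foreskin fibroblasts were dosed for 24 h, with bidirectional fitting versus DMSO.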

[3] = read-out: TIMP metallopeptidase inhibitor 1 (TIMP1), TIMP1 (gene 7076); test: BSK_hDFCGF_TIMP1: BioMAP Diversity Plus: hDFCGF Assay for TIMP metallopeptidase inhibitor 1 (TIMP1) Biomarker Activity (AID 2283062); conditions: primary human foreskin fibroblasts; actives raise or lower the signal
Summary of the method: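 TIMP-1 measured by ELISA 24 h after chemical dosing of primary human skin fibroblasts, with gain or loss fitted relative to DMSO. Parallel SRB staining (560 nm) monitored overt cytotoxicity.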

[4] = read-out: Monokine induced gamma interferon (MIG), CXCL9 (gene 4283); test: BSK_hDFCGF_MIG: BioMAP Diversity Plus: hDFCGF Assay for Monokine induced gamma interferon (MIG) Biomarker Activity (AID 2283063); conditions: primary human foreskin fibroblasts; actives raise or lower the signal
Summary of the method: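 Human primary foreskin fibroblasts in the hDFCGF system, exposed to test chemical for 24 h; MIG measured by ELISA. Bidirectional curve fitting against DMSO negative control as activity baseline.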

[5] = read-out: Matrix Metallopeptidase 1 (MMP1), MMP1 (gene 4312); test: BSK_hDFCGF_MMP1: BioMAP Diversity Plus: hDFCGF Assay for Matrix Metallopeptidase 1 (MMP1) Biomarker Activity (AID 2283064); conditions: primary human foreskin fibroblasts; actives raise or lower the signal
Summary of the method: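 hDFCGF primary fibroblasts (human foreskin); chemical added; 24 h; MMP1 by ELISA; bidirectional fit vs DMSO.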

[6] = read-out: Vascular cell adhesion molecule 1 (VCAM1), VCAM1 (gene 7412); test: BSK_hDFCGF_VCAM1: BioMAP Diversity Plus: hDFCGF Assay for Vascular cell adhesion molecule 1 (VCAM1) Biomarker Activity (AID 2283065); conditions: primary human foreskin fibroblasts; actives raise or lower the signal
Summary of the method: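 ELISA readout of VCAM-1 on human dermal fibroblast primary cultures, 24 h after chemical exposure. Gain or loss of signal fitted in both directions against DMSO baseline.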

[7] = read-out: Plasminogen activator inhibitor-1 (PAI1), SERPINE1 (gene 5054); test: BSK_hDFCGF_PAI1: BioMAP Diversity Plus: hDFCGF Assay for Plasminogen activator inhibitor-1 (PAI1) Biomarker Activity (AID 2283066); conditions: primary human foreskin fibroblasts; actives raise or lower the signal
Summary of the method: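 Human foreskin fibroblast primary cells, 24 h chemical exposure; PAI-1 measured by ELISA. Bidirectional fitting relative to DMSO; parallel cultures stained with SRB for total protein to flag overt cytotoxicity.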

[8] = read-out: Intercellular Adhesion Molecule 1 (ICAM1), ICAM1 (gene 3383); test: BSK_KF3CT_ICAM1: BioMAP Diversity Plus: KF3CT Assay for Intercellular Adhesion Molecule 1 (ICAM1) Biomarker Activity (AID 2283067); conditions: primary human keratinocytes with fibroblasts; actives raise or lower the signal
Summary of the method: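 Cell-surface ICAM-1 was measured by ELISA 24 h after dosing primary human skin keratinocytes co-cultured with fibroblasts. Parallel SRB staining tracked overt cytotoxicity. Gain or loss of signal was fitted relative to DMSO.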

[9] = read-out: Interferon-gamma inducible Protein 10 (IP10), CXCL10 (gene 3627); test: BSK_KF3CT_IP10: BioMAP Diversity Plus: KF3CT Assay for Interferon-gamma inducible Protein 10 (IP10) Biomarker Activity (AID 2283068); conditions: primary human keratinocytes with fibroblasts; actives raise or lower the signal
Summary of the method: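 Signal is secreted/surface IP-10 by ELISA in a human primary skin co-culture of keratinocytes and foreskin fibroblasts, taken 24 h post-dosing; DMSO served as negative control.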

[10] = BSK_KF3CT_SRB: Viability Assessment in the BioMAP Diversity Plus: KF3CT Assay (AID 2283069); conditions: primary human keratinocytes with fibroblasts;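 further: total protein by sulforhodamine B staining as a cytotoxicity measure; read 24 h after compound addition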
Summary of the method: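 Keratinocytes co-cultured with foreskin fibroblasts (human primary); chemical added, 24 h; fix 10% TCA, stain 0.1% SRB, A560. Bidirectional fit vs DMSO.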

[11] = read-out: Interleukin-1 alpha (IL1a), IL1A (gene 3552); test: BSK_KF3CT_IL1a: BioMAP Diversity Plus: KF3CT Assay for Interleukin-1 alpha (IL1a) Biomarker Activity (AID 2283070); conditions: primary human keratinocytes with fibroblasts; actives raise or lower the signal
Summary of the method: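 Chemicals were dosed onto co-cultured human keratinocytes and foreskin fibroblasts, IL-1a was quantified by ELISA at 24 h, and activity was fitted in both directions relative to DMSO controls.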

[12] = read-out: TIMP metallopeptidase inhibitor 2 (TIMP2), TIMP2 (gene 7077); test: BSK_KF3CT_TIMP2: BioMAP Diversity Plus: KF3CT Assay for TIMP metallopeptidase inhibitor 2 (TIMP2) Biomarker Activity (AID 2283071); conditions: primary human keratinocytes with fibroblasts; actives raise or lower the signal
Summary of the method: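 Co-culture of human primary keratinocytes and foreskin fibroblasts, measured 24 h after chemical dosing. TIMP-2 quantified by ELISA and fitted in both directions relative to DMSO. Cytotoxicity checked in parallel cultures by SRB total-protein staining.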

[13] = read-out: Transforming growth factor beta 1 (TGFb1), TGFB1 (gene 7040); test: BSK_KF3CT_TGFb1: BioMAP Diversity Plus: KF3CT Assay for Transforming growth factor beta 1 (TGFb1) Biomarker Activity (AID 2283072); conditions: primary human keratinocytes with fibroblasts; actives raise or lower the signal
Summary of the method: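 Human keratinocyte/foreskin fibroblast co-culture; TGF-b1 measured by ELISA 24 h after dosing, fitted bidirectionally versus DMSO. Cytotoxicity checked in parallel cultures by total protein (SRB staining, 560 nm).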

[14] = read-out: C-C motif chemokine 2 (Homo sapiens) (UniProt P13500); test: BSK_KF3CT_MCP1: BioMAP Diversity Plus: KF3CT Assay for Monocyte Chemoattractant Protein 1 (MCP1/CCL2) Biomarker Activity (AID 2283073); conditions: primary human keratinocytes with fibroblasts; actives raise or lower the signal
Summary of the method: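 ELISA read-out of MCP-1, 24 h post-dose, in primary human skin keratinocytes co-cultured with fibroblasts. Parallel SRB staining monitors cytotoxicity; changes fitted both directions relative to DMSO.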

[15] = read-out: Matrix Metallopeptidase 9 (MMP9), MMP9 (gene 4318); test: BSK_KF3CT_MMP9: BioMAP Diversity Plus: KF3CT Assay for Matrix Metallopeptidase 9 (MMP9) Biomarker Activity (AID 2283074); conditions: primary human keratinocytes with fibroblasts; actives raise or lower the signal;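 on AC50: MMP9 protein level quantified by ELISA in the co-culture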
Summary of the method: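 Human keratinocyte/foreskin fibroblast co-culture; compound added; 24 h; MMP-9 by ELISA; bidirectional fit vs DMSO baseline.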

[16] = read-out: urokinase plasminogen activator (uPA), PLAU (gene 5328); test: BSK_KF3CT_uPA: BioMAP Diversity Plus: KF3CT Assay for urokinase plasminogen activator (uPA) Biomarker Activity (AID 2283075); conditions: primary human keratinocytes with fibroblasts; actives raise or lower the signal
Summary of the method: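 ELISA readout of uPA, analyzed for signal gain or loss relative to DMSO, from a human primary keratinocyte–foreskin fibroblast co-culture measured 24 h after chemical treatment.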

[17] = read-out: CD40, CD40 (gene 958); test: BSK_LPS_CD40: BioMAP Diversity Plus: LPS Assay for CD40 Biomarker Activity (AID 2283076); conditions: primary human HUVEC with PBMC; actives raise or lower the signal
Summary of the method: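 In the LPS system of human endothelial cells with peripheral blood mononuclear cells, CD40 levels were read by ELISA 24 h post-treatment. Signal changes in either direction were fitted against the DMSO baseline, with parallel SRB protein staining.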

[18] = read-out: E-selectin (Homo sapiens) (UniProt P16581); test: BSK_LPS_Eselectin: BioMAP Diversity Plus: LPS Assay for Eselectin Biomarker Activity (AID 2283077); conditions: primary human HUVEC with PBMC; actives raise or lower the signal
Summary of the method: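 E-selectin ELISA on LPS-stimulated endothelial cell/PBMC co-cultures, read 24 h post-treatment; gains and losses fitted against DMSO. Parallel SRB staining (0.1% SRB after 10% TCA fixation, 560 nm) flags overt cytotoxicity.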

[19] = BSK_LPS_SRB: Viability Assessment in the BioMAP Diversity Plus: LPS Assay (AID 2283079); conditions: primary human HUVEC with PBMC;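 further: total protein by sulforhodamine B absorbance as a cytotoxicity measure; measured one day after compound addition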
Summary of the method: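 SRB viability endpoint: cells fixed with 10% TCA, stained with 0.1% SRB, read at 560 nm, 24 h post-dose. HUVEC/PBMC co-culture; signal change in either direction scored relative to DMSO.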

[20] = read-out: Interleukin-8 (IL8), CXCL8 (gene 3576); test: BSK_LPS_IL8: BioMAP Diversity Plus: LPS Assay for Interleukin-8 (IL8) Biomarker Activity (AID 2283078); conditions: primary human HUVEC with PBMC; actives raise or lower the signal
Summary of the method: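 ELISA read-out of IL-8 after 24 h chemical treatment of LPS-activated endothelial/PBMC human primary co-cultures. Changes either up or down relative to DMSO; overt cytotoxicity checked by sulforhodamine B staining in parallel wells.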

Measured: AC50

Sequence of E-selectin (Homo sapiens) (P16581 whole entry, looked up): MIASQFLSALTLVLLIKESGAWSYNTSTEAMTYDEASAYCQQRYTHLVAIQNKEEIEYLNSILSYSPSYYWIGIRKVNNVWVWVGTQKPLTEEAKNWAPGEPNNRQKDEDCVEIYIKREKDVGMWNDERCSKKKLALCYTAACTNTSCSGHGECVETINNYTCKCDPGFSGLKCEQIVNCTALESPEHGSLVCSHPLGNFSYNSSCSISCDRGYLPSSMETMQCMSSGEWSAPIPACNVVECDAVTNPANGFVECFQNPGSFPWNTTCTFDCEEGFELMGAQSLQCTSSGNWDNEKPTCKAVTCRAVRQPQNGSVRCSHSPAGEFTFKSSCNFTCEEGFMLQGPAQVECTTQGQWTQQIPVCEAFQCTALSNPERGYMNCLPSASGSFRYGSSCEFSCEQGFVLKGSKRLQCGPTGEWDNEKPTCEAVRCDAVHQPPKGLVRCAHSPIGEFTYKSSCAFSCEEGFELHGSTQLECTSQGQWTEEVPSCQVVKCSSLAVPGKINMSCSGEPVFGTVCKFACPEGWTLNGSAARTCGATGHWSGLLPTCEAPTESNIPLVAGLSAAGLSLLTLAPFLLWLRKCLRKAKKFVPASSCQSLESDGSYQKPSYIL

CN/C(=N\[N+](=O)[O-])NCc1cnc(Cl)s1
not listed: [20]
inactive: all other assays above

COCc1cnc(C2=NC(C)(C(C)C)C(=O)N2)c(C(=O)O)c1 (configuration not stated)
active: [9] 12.3 µM
inactive: all other assays above

COC(=O)NS(=O)(=O)c1ccc(N)cc1
not listed: [20]
inactive: all other assays above

Cc1cnc(C2=NC(C)(C(C)C)C(=O)N2)c(C(=O)O)c1 (configuration not stated)
inactive: all assays above

O=C(Nc1ccccc1-c1ccc(Cl)cc1)c1cccnc1Cl
active: [9] 0.128 µM | [14] 0.843 µM
not listed: [20]
inactive: all other assays above

CCSC(=O)N1CCCCCC1
inactive: all assays above

CCOC(=O)C(C)OC(=O)c1cc(Oc2ccc(C(F)(F)F)cc2Cl)ccc1[N+](=O)[O-] (configuration not stated)
active: [1] 8.12 µM | [15] 5.83 µM | [19] 6.48 µM
inactive: all other assays above
